# Source: the supplement of paper PMC6555819
# Tested on: RARg homodimer (NR concentration 270 nM)
# Test: PBM binding z-score (relative to random genomic background probes); higher = stronger binding; sequences stand for … in GC…GCGATTGACAGCGTAGAATGAAGG
# How it was run: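 The probes on custom Agilent 4×180K protein-binding microarrays were double-stranded, with 34-nt variable regions bearing direct-repeat seeds, single-nucleotide variants, half-site ablations and random human genomic background sequences. Incubation lasted 1 h with ligand-free nuclear receptor dimers in PBS pH 7.4, 2% milk, 0.02% Triton X-100, 1 mM DTT, 0.2 mg/mL BSA and 0.4 mg/ml salmon testes DNA. Antibodies against each partner (one per run) detected bound dimers, and fluorescence scans were regression-normalized. Binding z-scores take the random background probes as reference.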
row,Sequence,PBM binding z-score
1,CGAACTAGGTCAAGGACAGTTAATCTCCGCACGC,4.87
2,ACTATGAGTTGACTTAGGGCAACCGATACGACGC,1.2
3,CGGCCTAGGTCAGGGCCAGTATAGGAGGAACGTT,3.41
4,CGAACTAGGGCATGAGTTGATAGCAAATGCCGAT,0.834
5,GATACAGGGTCAAGGCCAGAGAACGCGTATTGAT,5.23
6,TCTATTAGTTGATTTGGGCAACCGAAACAGCGGA,0.0812
7,GAATATAGGTAATACAAGGTGAAAGTCCGATTGT,0.872
8,CCTACTAGGCCAAAAAGGTCATTGATGCCGATAA,4.61
9,CAAACTAGGTCAACGTCAAAGTCGGTTTGTGCCA,4.97
10,CGTCCAAGGACATAGGAGGTCAGTGAAGACAGAT,3.05
11,CCTCCTAGGTCATGGTCAGCTAATCTACAGTATG,4.49
12,TCGATTAGGTTACCAATGGGGCATTCAGCTTTCT,0.551
13,CCTTACGGTTCACGAGGTTATAGCACGACGAGCG,1.5
14,CGAATTAGGTCATCCAGGACAGTGAATACATTGA,5.18
15,CCTATTAGTTGACCATAAGGGCAACCGGAGCTCG,1.19
16,CGAACGAGGGCATGATTTGATAGCAAATGCCGAT,1.19
17,CGAACTAGGTCAGACCAGGACAGTGAAGGATGAT,3.53
18,CAGCCTAAGTCAGGGCCAGTATAGGAGGAACGTT,-0.0459
19,GCTAGTTGGTCAGTATAAGGTCACACACCGGTCG,3.75
20,CAGCCTAGGTCAGCGCCAGTATAGGAGGAACGTT,4.04

row,Sequence,PBM binding z-score
1,ATCTCTAGGTAACTAAGTTCAGTGAATGCCGAAC,0.956
2,ATCTCTAGGTAAAGATAGTACAGTGAATGCAAAT,0.707
3,AATACAGGATCATCGTAGGCCAGAGTACGCACAG,0.569
4,CCTGCTGGGCCAAAAAGGTCATTGATGCCGATAA,4.17
5,ATACCAAGGTGATCGCGAGGTCGTTGATACTAAC,0.886
6,AGTCATAGTTCAGGACGAGGTAACGTAAAGCACG,2.61
7,ATCGAAAGGTGGTGAGGTGAGTATACAGAAAGGC,0.846
8,CTCGAAAGGTCGGTTGAGGAGAGTATACGGATAA,2.43
9,CCGAGTAGCTTATGGGGCATTCAGGCAACGGTGA,-0.43
10,ATATGTAGGTTATCGGGTCGTTCAGTTTGCGCAT,1.28
11,GATACCGGGTCAAGGCCAGAGTACGCGTATTGAT,3.93
12,ACTAGCAGGACAAGTTTGGGTCACTCAAACAAAG,1.55
13,CGTCCAATGTCAGCAGGTCAGTGAAAGCGACGTG,2.59
14,CTCGAAAGGTCGTACTCAGGTGAGTATACCAAAC,3.87
15,ACTATTAGTTGAGACGAGGGAAACCGATAGGTTG,0.307
16,CGTCCAAGGTCATAGGAGGTCAGTGAAGACAGAT,7.12
17,GCATAAAGGTAATACAAGGTGAAAGTCCGATTGT,0.92
18,CTCGAAAGGTCTTGCTCAGGTGAGTATACCAAAC,1.33
19,CCTAGCAGGCCAGGGTCACACAAGCATTTCGCTT,2.62
20,ATCTCTAGGTAAAAGTTCAGCGAATCCCGAGGAT,3.02
